This is an account of results in PMC7862700, “An all-to-all approach to the identification of sequence-specific readers for epigenetic DNA modifications on cytosine”.

What all share (test): DAPPL (digital affinity profiling via proximity ligation, sequencing); 10 mM Tris-HCl pH 7.5, 50 mM NaCl, 1 mM DTT, 4% glycerol, room temperature, 30 min; GST-TFs on glutathione beads, 16-mer random dsDNA library, 0.1% formaldehyde crosslink after washing; high values mean tight binding
Common to all, as to conditions: protein: recombinant; tags: N-terminal GST; dsDNA, one strand shown

One experiment deals with T1, FLI1 (Homo sapiens, UniProt Q01543 1-452).
T1 sequence: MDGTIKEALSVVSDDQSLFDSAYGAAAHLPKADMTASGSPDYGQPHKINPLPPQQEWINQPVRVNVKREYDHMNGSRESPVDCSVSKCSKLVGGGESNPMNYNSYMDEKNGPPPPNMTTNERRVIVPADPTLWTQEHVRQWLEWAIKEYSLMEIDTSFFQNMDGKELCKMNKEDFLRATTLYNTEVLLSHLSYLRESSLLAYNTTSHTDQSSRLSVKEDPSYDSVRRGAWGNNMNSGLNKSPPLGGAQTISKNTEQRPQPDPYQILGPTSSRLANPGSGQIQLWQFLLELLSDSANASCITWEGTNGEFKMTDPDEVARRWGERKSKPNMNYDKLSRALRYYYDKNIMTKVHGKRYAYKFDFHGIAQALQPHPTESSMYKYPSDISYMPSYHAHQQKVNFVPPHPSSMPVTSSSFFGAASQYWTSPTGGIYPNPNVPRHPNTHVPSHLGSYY
An outline of the steps: (§1)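 After expression in yeast as GST fusions, human transcription factors were bound to glutathione beads, DNA-barcoded and mixed with a tag-only sample. The pools were incubated with 200 nmole of a 16-mer random double-stranded DNA library in Tris/NaCl/DTT/glycerol buffer (30 min, room temperature), washed and crosslinked with 0.1% formaldehyde. Proximity ligation with BsaI/T4 ligase ran for 1 h at 37 °C, before PCR amplification and sequencing on an Illumina NextSeq500. Binding signal is a hexamer's read frequency for a factor divided by its frequency for the tag-only sample.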

The next experiment addresses T2, ELK1 (Homo sapiens, UniProt P19419 1-428).
T2 sequence: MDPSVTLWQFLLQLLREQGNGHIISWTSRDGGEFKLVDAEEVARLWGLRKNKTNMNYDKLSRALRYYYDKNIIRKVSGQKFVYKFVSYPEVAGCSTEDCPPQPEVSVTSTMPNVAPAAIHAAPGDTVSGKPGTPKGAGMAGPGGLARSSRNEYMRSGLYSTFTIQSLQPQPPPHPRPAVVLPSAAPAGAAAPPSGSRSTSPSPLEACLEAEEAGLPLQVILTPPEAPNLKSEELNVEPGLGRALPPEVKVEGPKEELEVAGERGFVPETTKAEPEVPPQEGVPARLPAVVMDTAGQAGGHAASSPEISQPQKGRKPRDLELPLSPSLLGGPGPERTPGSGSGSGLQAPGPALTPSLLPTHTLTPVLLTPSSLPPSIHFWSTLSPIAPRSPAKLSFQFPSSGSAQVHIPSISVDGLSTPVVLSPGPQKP
An outline of the steps: as §1

A further experiment has as its target T3, GABPA (Homo sapiens, UniProt Q06546 1-454).
T3 sequence: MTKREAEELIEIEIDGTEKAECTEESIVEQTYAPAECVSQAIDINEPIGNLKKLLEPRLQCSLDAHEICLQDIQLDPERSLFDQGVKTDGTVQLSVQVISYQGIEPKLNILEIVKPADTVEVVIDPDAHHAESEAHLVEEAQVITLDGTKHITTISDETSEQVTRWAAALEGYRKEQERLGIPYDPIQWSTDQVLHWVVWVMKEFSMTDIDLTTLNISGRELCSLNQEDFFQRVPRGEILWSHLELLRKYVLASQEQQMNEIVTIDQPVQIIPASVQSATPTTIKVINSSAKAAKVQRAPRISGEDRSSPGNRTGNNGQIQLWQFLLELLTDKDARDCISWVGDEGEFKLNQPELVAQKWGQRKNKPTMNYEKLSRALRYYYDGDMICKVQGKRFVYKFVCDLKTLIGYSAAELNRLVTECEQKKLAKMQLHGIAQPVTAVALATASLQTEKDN
An outline of the steps:
as §1

The next experiment concerns the target T4, ERG (Homo sapiens, UniProt P11308 1-479).
T4 sequence: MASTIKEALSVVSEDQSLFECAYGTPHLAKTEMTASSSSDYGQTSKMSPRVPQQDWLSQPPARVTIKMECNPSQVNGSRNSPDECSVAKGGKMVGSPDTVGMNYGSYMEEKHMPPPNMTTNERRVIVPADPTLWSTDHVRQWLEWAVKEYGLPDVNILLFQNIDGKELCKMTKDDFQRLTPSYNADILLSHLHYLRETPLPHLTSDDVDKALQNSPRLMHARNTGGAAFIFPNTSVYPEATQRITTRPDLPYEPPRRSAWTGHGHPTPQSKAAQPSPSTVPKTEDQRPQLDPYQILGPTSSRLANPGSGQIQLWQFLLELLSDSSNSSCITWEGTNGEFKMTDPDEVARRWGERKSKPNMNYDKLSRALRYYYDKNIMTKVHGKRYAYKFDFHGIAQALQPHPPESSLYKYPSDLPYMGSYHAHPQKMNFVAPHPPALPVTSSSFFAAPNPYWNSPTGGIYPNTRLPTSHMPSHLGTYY
An outline of the steps: as §1

The target of the next experiment is ELF1 (Homo sapiens, UniProt P32519 1-619). An outline of the steps: as §1
ELF1, sequence (P32519 whole entry): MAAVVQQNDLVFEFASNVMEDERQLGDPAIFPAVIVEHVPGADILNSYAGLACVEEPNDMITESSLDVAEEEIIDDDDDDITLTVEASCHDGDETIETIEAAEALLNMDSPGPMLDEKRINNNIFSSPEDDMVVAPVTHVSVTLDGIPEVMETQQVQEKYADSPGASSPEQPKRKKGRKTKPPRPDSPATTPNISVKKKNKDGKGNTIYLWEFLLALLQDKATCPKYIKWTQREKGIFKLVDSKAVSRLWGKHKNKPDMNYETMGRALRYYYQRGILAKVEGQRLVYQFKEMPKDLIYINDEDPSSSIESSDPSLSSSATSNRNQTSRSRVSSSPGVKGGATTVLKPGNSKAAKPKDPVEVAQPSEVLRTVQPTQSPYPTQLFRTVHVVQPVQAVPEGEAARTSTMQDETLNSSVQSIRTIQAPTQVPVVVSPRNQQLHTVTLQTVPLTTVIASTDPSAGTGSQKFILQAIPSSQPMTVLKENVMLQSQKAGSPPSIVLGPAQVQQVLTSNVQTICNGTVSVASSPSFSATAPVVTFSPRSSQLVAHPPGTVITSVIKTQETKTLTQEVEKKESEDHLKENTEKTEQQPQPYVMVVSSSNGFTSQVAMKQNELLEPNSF
A further experiment deals with T5, EHF (Homo sapiens, UniProt Q9NZC4 1-300).
T5 sequence: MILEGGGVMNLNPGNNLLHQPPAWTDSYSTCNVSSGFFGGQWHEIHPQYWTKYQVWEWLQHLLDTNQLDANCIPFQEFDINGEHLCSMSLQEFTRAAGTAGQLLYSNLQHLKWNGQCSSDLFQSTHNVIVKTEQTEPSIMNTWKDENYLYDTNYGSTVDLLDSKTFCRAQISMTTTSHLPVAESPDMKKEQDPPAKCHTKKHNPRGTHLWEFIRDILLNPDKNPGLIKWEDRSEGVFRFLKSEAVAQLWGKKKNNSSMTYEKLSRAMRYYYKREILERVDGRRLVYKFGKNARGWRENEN
In a few lines:
as §1

In another experiment the target is SPI1 (Homo sapiens, UniProt P17947 1-270). An outline of the steps:
as §1

Another experiment has as its target SPIB (Homo sapiens, UniProt Q01892 1-262). An outline of the steps:
as §1

Another experiment deals with T6, ELK3 (Homo sapiens, UniProt P41970 1-407).
T6 sequence: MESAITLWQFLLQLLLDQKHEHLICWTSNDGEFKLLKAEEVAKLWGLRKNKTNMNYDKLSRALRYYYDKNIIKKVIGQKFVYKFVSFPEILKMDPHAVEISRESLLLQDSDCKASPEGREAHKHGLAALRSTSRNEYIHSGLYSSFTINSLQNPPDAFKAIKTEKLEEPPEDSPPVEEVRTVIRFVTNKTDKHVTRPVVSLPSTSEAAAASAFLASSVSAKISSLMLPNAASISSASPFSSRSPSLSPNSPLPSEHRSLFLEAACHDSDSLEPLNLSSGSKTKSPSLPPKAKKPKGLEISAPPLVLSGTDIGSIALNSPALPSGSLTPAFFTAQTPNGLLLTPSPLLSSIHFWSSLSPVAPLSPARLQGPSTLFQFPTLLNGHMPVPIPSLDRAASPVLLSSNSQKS
An outline of the steps:
as §1

SPIB, sequence (Q01892 whole entry): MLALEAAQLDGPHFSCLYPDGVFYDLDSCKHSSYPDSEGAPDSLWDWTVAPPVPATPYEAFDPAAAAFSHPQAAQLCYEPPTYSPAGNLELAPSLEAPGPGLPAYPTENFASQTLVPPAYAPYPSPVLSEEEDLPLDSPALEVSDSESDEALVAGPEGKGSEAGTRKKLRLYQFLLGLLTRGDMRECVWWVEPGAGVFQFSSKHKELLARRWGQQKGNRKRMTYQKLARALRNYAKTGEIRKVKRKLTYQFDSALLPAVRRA

Consider CGTATT, for which the binding signal with FLI1 is 1.24 fold enrichment (6-mer frequency, TF over GST control); in the experiment with ELK1 it was 1.18 fold enrichment (6-mer frequency, TF over GST control); in the experiment with GABPA it was 1.12 fold enrichment (6-mer frequency, TF over GST control); in the experiment with ERG, 1.15 fold enrichment (6-mer frequency, TF over GST control); in the experiment with ELF1, 1.11 fold enrichment (6-mer frequency, TF over GST control); with EHF, 1.12 fold enrichment (6-mer frequency, TF over GST control). Moreover, the binding signal with SPI1 was 1.17 fold enrichment (6-mer frequency, TF over GST control); with SPIB, 1.24 fold enrichment (6-mer frequency, TF over GST control); with ELK3, 1.38 fold enrichment (6-mer frequency, TF over GST control).

Turning to TAGCTA, the binding signal in the experiment with FLI1 is 1.22 fold enrichment (6-mer frequency, TF over GST control); with ELK1, 1.24 fold enrichment (6-mer frequency, TF over GST control); in the experiment with GABPA it was 1.21 fold enrichment (6-mer frequency, TF over GST control); in the experiment with ERG, 1.22 fold enrichment (6-mer frequency, TF over GST control); with ELF1, 1.25 fold enrichment (6-mer frequency, TF over GST control); with EHF, 1.22 fold enrichment (6-mer frequency, TF over GST control). In addition, the binding signal with SPI1 is 1.2 fold enrichment (6-mer frequency, TF over GST control); with SPIB it was 1.22 fold enrichment (6-mer frequency, TF over GST control); with ELK3 it was 1.29 fold enrichment (6-mer frequency, TF over GST control).

For CTTAAC, the binding signal was 1.21 fold enrichment (6-mer frequency, TF over GST control) with FLI1; 1.17 fold enrichment (6-mer frequency, TF over GST control) in the experiment with ELK1; 1.28 fold enrichment (6-mer frequency, TF over GST control) with GABPA; 1.26 fold enrichment (6-mer frequency, TF over GST control) with ERG; 1.35 fold enrichment (6-mer frequency, TF over GST control) with ELF1; 1.26 fold enrichment (6-mer frequency, TF over GST control) with EHF. The binding signal was 1.32 fold enrichment (6-mer frequency, TF over GST control) with SPI1; 1.4 fold enrichment (6-mer frequency, TF over GST control) with SPIB; 1.31 fold enrichment (6-mer frequency, TF over GST control) in the experiment with ELK3.

Turning to AGATCC, the binding signal with FLI1 was 1.05 fold enrichment (6-mer frequency, TF over GST control); with ELK1 it was 1.12 fold enrichment (6-mer frequency, TF over GST control); with GABPA it was 1.09 fold enrichment (6-mer frequency, TF over GST control); in the experiment with ERG, 1.15 fold enrichment (6-mer frequency, TF over GST control); in the experiment with ELF1, 1.1 fold enrichment (6-mer frequency, TF over GST control); with EHF, 1.12 fold enrichment (6-mer frequency, TF over GST control). Further, the binding signal in the experiment with SPI1 was 1.03 fold enrichment (6-mer frequency, TF over GST control); in the experiment with SPIB it was 1.18 fold enrichment (6-mer frequency, TF over GST control); with ELK3 it was 1.1 fold enrichment (6-mer frequency, TF over GST control).

For TCGCCC, the binding signal with FLI1 was 1.34 fold enrichment (6-mer frequency, TF over GST control); with ELK1, 1.4 fold enrichment (6-mer frequency, TF over GST control); with GABPA, 1.3 fold enrichment (6-mer frequency, TF over GST control); in the experiment with ERG, 1.27 fold enrichment (6-mer frequency, TF over GST control); with ELF1 it was 1.31 fold enrichment (6-mer frequency, TF over GST control); in the experiment with EHF it was 1.27 fold enrichment (6-mer frequency, TF over GST control). Moreover, the binding signal with SPI1 is 1.29 fold enrichment (6-mer frequency, TF over GST control); with SPIB it was 1.25 fold enrichment (6-mer frequency, TF over GST control); in the experiment with ELK3, 1.27 fold enrichment (6-mer frequency, TF over GST control).

For the sequence AACCAA, the binding signal was 1.24 fold enrichment (6-mer frequency, TF over GST control) with FLI1; 1.22 fold enrichment (6-mer frequency, TF over GST control) with ELK1; 1.25 fold enrichment (6-mer frequency, TF over GST control) with GABPA; 1.16 fold enrichment (6-mer frequency, TF over GST control) with ERG; 1.22 fold enrichment (6-mer frequency, TF over GST control) in the experiment with ELF1; 1.22 fold enrichment (6-mer frequency, TF over GST control) with EHF. In addition, the binding signal with SPI1 was 1.19 fold enrichment (6-mer frequency, TF over GST control); with SPIB, 1.15 fold enrichment (6-mer frequency, TF over GST control); with ELK3, 1.19 fold enrichment (6-mer frequency, TF over GST control).

Turning to TTTGAC, the binding signal with FLI1 is 1.57 fold enrichment (6-mer frequency, TF over GST control); with ELK1, 1.59 fold enrichment (6-mer frequency, TF over GST control); with GABPA, 1.55 fold enrichment (6-mer frequency, TF over GST control); with ERG, 1.45 fold enrichment (6-mer frequency, TF over GST control); in the experiment with ELF1 it was 1.4 fold enrichment (6-mer frequency, TF over GST control); with EHF, 1.35 fold enrichment (6-mer frequency, TF over GST control). Besides, the binding signal was 1.34 fold enrichment (6-mer frequency, TF over GST control) in the experiment with SPI1; 1.35 fold enrichment (6-mer frequency, TF over GST control) with SPIB; 1.34 fold enrichment (6-mer frequency, TF over GST control) with ELK3.
